Measurements reported in PubChem BioAssay AID488969 (Vanderbilt High Throughput Screening Facility, 2010).
The full ranking holds about 110,000 compounds; the median of “z-score” is about -0.1, and the highest 2% start at about 2. The sample holds the highest values, similar compounds and a random draw of the others, so the mix is not that of the screen. Activity calls are given as the source filed them.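 Rule for the calls: active = z-score in the third read window above 3 or below -3; inactive = the rest.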

Each compound was assayed against Metabotropic glutamate receptor 8 (Rattus norvegicus) (UniProt P70579) (assay: rat mGluR8 modulators via GIRK flux, primary screen, cell-based, thallium flux, HTS (AID 488969)). Conditions: HEK293 rat mGluR8, GIRK (G protein-gated inwardly rectifying potassium channel) thallium flux, FluoZin2; at 10 µM; stronger effect = higher value; submaximal glutamate (EC20) added with thallium.
Chain of Metabotropic glutamate receptor 8 (Rattus norvegicus) (P70579 whole entry, looked up): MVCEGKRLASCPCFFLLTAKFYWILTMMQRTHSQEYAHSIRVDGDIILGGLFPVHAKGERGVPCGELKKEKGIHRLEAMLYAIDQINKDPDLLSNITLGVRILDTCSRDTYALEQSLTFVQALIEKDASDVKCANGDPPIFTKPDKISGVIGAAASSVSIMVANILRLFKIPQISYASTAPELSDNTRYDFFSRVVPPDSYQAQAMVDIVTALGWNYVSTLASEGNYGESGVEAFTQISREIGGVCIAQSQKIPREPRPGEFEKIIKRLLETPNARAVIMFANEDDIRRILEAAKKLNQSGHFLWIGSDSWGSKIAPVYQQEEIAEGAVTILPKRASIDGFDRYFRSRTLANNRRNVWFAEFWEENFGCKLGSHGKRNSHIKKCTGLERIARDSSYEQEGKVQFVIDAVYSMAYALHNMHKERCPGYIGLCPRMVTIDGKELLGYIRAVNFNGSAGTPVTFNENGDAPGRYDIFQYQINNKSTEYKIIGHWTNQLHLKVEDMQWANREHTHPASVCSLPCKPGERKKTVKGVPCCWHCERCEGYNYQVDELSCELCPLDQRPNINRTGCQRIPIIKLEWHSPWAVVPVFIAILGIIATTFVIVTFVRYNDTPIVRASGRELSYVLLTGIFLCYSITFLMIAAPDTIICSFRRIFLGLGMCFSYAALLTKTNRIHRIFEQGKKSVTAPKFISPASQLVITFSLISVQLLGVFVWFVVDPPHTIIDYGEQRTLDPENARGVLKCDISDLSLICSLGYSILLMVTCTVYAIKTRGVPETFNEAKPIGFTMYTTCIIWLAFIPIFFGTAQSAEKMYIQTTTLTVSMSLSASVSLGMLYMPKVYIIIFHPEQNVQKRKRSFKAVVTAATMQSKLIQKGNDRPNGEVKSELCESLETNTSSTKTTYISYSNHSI
Work on CN(C)S(=O)(=O)N1CCN(C(=O)N2CCCCCC2)CC1 yielded a z-score of -0.197.
CC(C)COC(=O)CCNc1n[nH]c(=O)[nH]c1=O was tested, and the z-score was 0.184.
Work on CCOc1ccccc1Nc1nc(-c2sc(NC(=O)c3ccc([N+](=O)[O-])cc3)nc2C)cs1 yielded a z-score of 0.209.
Compound Cc1cc(C)c(NC(=O)c2ccc(S(=O)(=O)N(C)C)cc2)c(C)n1 has a z-score of -1.73.
With Cc1cccc(NC(=S)NNC(=O)c2csc(C(C)C)c2)c1 the z-score was 8.28 (active).
CC1(C)CC(=O)c2cnc(N3CCc4ccccc4C3)nc2C1 was tested, and the z-score was 0.63.
Work on Cc1ccc(S(=O)(=O)N2CCN(C3CC(=O)N(Cc4ccccc4)C3=O)CC2)cc1C (stereo unspecified) yielded a z-score of -0.767.
C=CCn1c(SCC(=O)NCCc2ccccc2)nnc1C(C)NC(=O)c1cccs1 (stereo unspecified) gave a z-score of 0.0814.
For CCOc1ccc(C(=O)NCC(=O)OC2CCOC2=O)cc1OCC (stereo unspecified), the z-score was -0.823.
Cc1ccc(C(=O)Nc2cnc3ccccn3c2=O)cc1 was tested, and the z-score was 4.27 (active).
Oc1ccc(/C=N/N=C(c2ccccc2)c2ccccc2)c(O)c1O showed a z-score of -0.213.
In the case of CCN(c1nc(C)cc(OC)n1)S(=O)(=O)c1ccccc1, the z-score is reported as -0.243.
With C/C(=N\NC(=O)c1ccccc1)c1ccc2c(c1)OCO2 the z-score was -0.195.
CCC(=O)OCCn1c(Br)nc2c1c(=O)[nH]c(=O)n2C gave a z-score of -0.265.
In the case of S=c1[nH]nc(-c2ccncc2)n1Cc1ccco1, the z-score is reported as -0.198.
Work on Cc1ccc(-c2n[nH]c(=S)n2/N=C/c2ccc(C)s2)cc1 yielded a z-score of 2.29.
In the case of CC1CCCC(n2c(=S)[nH]c3ccccc3c2=O)C1C (stereo unspecified), the z-score is reported as 9.07 (active).
Nc1nnnn1/N=C/c1ccccc1OCc1ccccc1 gave a z-score of -0.208.
CC(=O)c1ccc(NC(=O)C2CCCN2S(=O)(=O)c2cccc3cccnc23)cc1 (stereo unspecified) was tested, and the z-score was -0.24.
Cn1c(CNc2ccc(Cl)cc2)nnc1SCCN1CCCCC1 was tested, and the z-score was 0.273.
With Cc1c(C(=O)Nc2ccccc2[N+](=O)[O-])csc1-c1ccccc1 the z-score was -0.152.
O=C(CC1NCCNC1=O)OCCCc1ccccc1 (stereo unspecified) was tested, and the z-score was 1.22.
CC(C)C(=O)NCCSc1c[nH]c2ccccc12 showed a z-score of -0.143.
Work on Cc1ccc(C)c(NC(=S)NNC(=O)c2sccc2C)c1 yielded a z-score of 1.53.
COc1ccccc1OCC(O)Cn1c(=N)n(CCN2CCCCC2)c2ccccc21 (stereo unspecified) showed a z-score of -0.0021.
N#Cc1c(N)nc(SCc2ccccc2)c(C#N)c1-c1ccco1 was tested, and the z-score was 11.4 (active).
O=C(NC(=S)Nc1cccc(Cl)c1N1CCCCC1)c1ccc2c(c1)OCCO2 gave a z-score of 0.413.
Compound Cc1ccccc1C(=O)Nc1nnc(-c2ccc(F)cc2)o1 has a z-score of -0.035.
In the case of CCCn1nc([N+](=O)[O-])c(C(C#N)c2nc3ccccc3s2)c(Cl)c1=O (stereo unspecified), the z-score is reported as -2.49.
C=CCn1c(SCc2c(C)noc2C)nc2sc3c(c2c1=O)CCC(C)C3 (stereo unspecified) showed a z-score of 2.65.
Compound N#Cc1cc2c(nc1SCc1ccccc1)CCC2 has a z-score of 0.359.
With CCOC(=O)C1=C(C)NC2=C(C(=O)CC(c3ccc(OC)c(OC)c3)C2)C1c1ccc(C)o1 (stereo unspecified) the z-score was 4.89 (active).
For O=[N+]([O-])c1ccc(/C=N/NC(=S)Nc2ccccc2F)o1, the z-score was 6.05 (active).
Work on COC(=O)c1sccc1NC(=O)CSc1ccc(Cl)cc1 yielded a z-score of 0.289.
For CCN(c1ccccc1)S(=O)(=O)c1cc(C(=O)Nc2ccc(F)c(F)c2)ccc1F, the z-score was -0.178.
Work on COc1ccc(Nc2nc(N)nc(CSc3nnc(C)s3)n2)cc1 yielded a z-score of 2.42.
In the case of COc1cc(C)nc(OCCNS(=O)(=O)c2cc(C)ccc2C)n1, the z-score is reported as 0.217.
In the case of Cc1ccc(NC(=O)CCNC(=O)c2ccccc2Cl)cc1S(=O)(=O)N(C)C, the z-score is reported as -0.00648.
OCCNCCOc1ccccc1-c1ccccc1 was tested, and the z-score was -0.00757.
O=C(Cc1ccccc1)NC(=S)Nc1cc(C(F)(F)F)ccc1Cl gave a z-score of 0.00533.
With COc1ccc2occ(C(C)=O)c2c1 the z-score was -1.2.
In the case of CC(C)NC(=O)NC(=O)COc1ccc(Br)cc1Br, the z-score is reported as -0.136.
Work on N#Cc1c2n(c3c(=S)nc[nH]c13)CCCCC2 yielded a z-score of 2.2.
Work on COc1ccc(C)cc1NC(=O)Nc1ccc(Br)cn1 yielded a z-score of 0.233.
N#Cc1c(N)nc2c3c(sc(=N)c2c1N)NC(=O)CC3c1ccccc1 (stereo unspecified) gave a z-score of -0.0395.
In the case of COc1ccc(S(=O)(=O)NCCC(=O)NC2CCCCCCC2)cc1, the z-score is reported as 3.82 (active).
Cc1cc(=O)[nH]c(-n2nc(C)c(Oc3ccccc3O)c2C)n1 showed a z-score of -0.0623.
With C/C(=N/NC(=O)c1ccc(O)cc1)c1cccc([N+](=O)[O-])c1 the z-score was -0.369.
Compound Cc1nn(-c2ccccc2)c(C)c1/C=N/NC(=O)c1cc(-c2cccc3ccccc23)n[nH]1 has a z-score of -0.481.
O=c1c2cc3c(cc2[nH]c(=S)n1Cc1ccco1)OCO3 showed a z-score of 2.77.
For CCN(CC)c1ccc2cc(C(C)=O)c(=O)oc2c1, the z-score was -2.23.
With Cc1nn(CC(O)COc2ccc3c(c2)CCC3)c(C)c1C (stereo unspecified) the z-score was -0.0908.
For CC1CCN(c2ncccc2C(=O)O)CC1, the z-score was 4.14 (active).
CCOC(=O)CSc1nc2ccccc2c(=O)n1C1CCCC1 showed a z-score of 0.684.
Compound COc1ccc(NS(=O)(=O)c2ccc(NC(=O)c3ccc(N(C)S(C)(=O)=O)cc3)cc2)c(OC)c1 has a z-score of -0.141.
OC(CN1C2=NCCN2c2ccccc21)c1ccc(Br)cc1 (stereo unspecified) gave a z-score of 0.254.
For C=CCn1c(SCCOC)nc2c1c(=O)[nH]c(=O)n2C, the z-score was -0.444.
For CC1Oc2ccccc2N(CC(=O)NCCc2ccccc2)C1=O (stereo unspecified), the z-score was 2.08.
In the case of COc1cc(NC(=O)COC(=O)CNC(=O)c2ccc(Cl)cc2)c(C)cc1[N+](=O)[O-], the z-score is reported as -0.644.
S=C(Nc1ccc(Cl)cc1)N1CCOCC1 gave a z-score of 0.122.
Cn1c(=O)c([N+](=O)[O-])c(NCc2ccccc2)c2ccccc21 was tested, and the z-score was -0.608.
CCOC(=O)C1[C@H]2C(=O)N(C(C)c3ccc(OC)cc3)C[C@]23C=C[C@H]1O3 (stereo partly specified) gave a z-score of 0.209.
Work on Fc1ccc(NC(=S)N2CCCC2)cc1 yielded a z-score of -0.0754.
For Cc1cc(C)n(-c2ccc(C(=O)OCC(=O)Nc3ccc(Cl)c(S(=O)(=O)N(C)C)c3)cc2)n1, the z-score was 15.5 (active).
COc1cc(NC(=O)c2ccco2)ccc1NC(=O)C(C)C showed a z-score of 0.332.
In the case of O=C(CS(=O)(=O)c1ccc2ccccc2c1)Nc1ccccc1Cl, the z-score is reported as -0.351.
Work on COc1cccc(C2C(C(N)=O)=C(C)Nc3nc(-c4cccc(Cl)c4)nn32)c1 (stereo unspecified) yielded a z-score of -0.342.
COC(=O)NNC(=O)c1ccc(Cl)cc1Cl showed a z-score of -0.27.
CC(C)NC(=S)NC(=O)/C=C/c1cccc2ccccc12 gave a z-score of 0.214.
For CCN1CCN(c2cc(C)c3cc(NC(=O)c4ccc(Br)o4)ccc3n2)CC1, the z-score was 3.44 (active).
Compound Cc1ccc(NC(=O)COC(=O)c2sccc2C)cc1S(=O)(=O)N1CCOCC1 has a z-score of 1.38.
Cc1ccc(S(=O)(=O)NCC(=O)N(CC(=O)NCc2ccco2)Cc2ccc3c(c2)OCO3)cc1 showed a z-score of -0.622.
In the case of O=C(NCc1ccncc1)/C(=N/O)c1ccccc1, the z-score is reported as 1.14.
O=C1c2ccccc2C(Nc2ccc(S(=O)(=O)N3CCOCC3)cc2)N1c1ccccn1 (stereo unspecified) gave a z-score of -0.244.
In the case of Cc1ccc(-n2c(CSc3nc(C)cc(C)n3)nnc2SCC(=O)NCc2ccco2)cc1, the z-score is reported as 8.78 (active).
With Cc1ccccc1-c1nc(CN2CCCC(C(=O)NCCCN3CCOCC3)C2)c(C)o1 (stereo unspecified) the z-score was -0.359.
Cc1cccc(C)c1Oc1nc(-c2ccccc2)ncc1S(=O)(=O)c1ccccc1 was tested, and the z-score was -0.0101.
With COc1ccc(NC(=O)N2CC(C)OC(C)C2)cc1OC (stereo unspecified) the z-score was -0.307.
Cc1ccccc1-c1nnc(Cc2ccccc2)o1 showed a z-score of -0.211.
Compound O=C(Nc1nnc(-c2ccc(Cl)cc2)o1)Nc1ccccc1Cl has a z-score of 1.85.
COc1ccccc1N1CCN(CC(=O)Nc2cc(F)ccc2C)CC1 was tested, and the z-score was 0.0403.
O=C(Nc1ccncc1)c1ccc2c(c1)C(=O)N(CC1CCCO1)C2=O (stereo unspecified) gave a z-score of -0.193.
Compound CC(C)c1ccc2[nH]c(O)c(N=NC(=O)c3cccc(S(=O)(=O)N4CCCCC4)c3)c2c1 has a z-score of -0.156.
Compound CC1CC(C)CN(CCCNC(=O)CCNC(=O)Cn2ccc3ccccc3c2=O)C1 (stereo unspecified) has a z-score of -1.48.
With O=C1c2ccccc2C(=O)N1CNc1ccccc1 the z-score was 0.141.
O=C(NC(=S)Nc1ccc(Oc2ccccc2)cc1)c1ccc(Cl)cc1 was tested, and the z-score was 1.23.
With Cc1nc2oc3c(NCc4ccccc4)ncnc3c2c2c1COC(C)(C)C2 the z-score was -0.383.
Work on Cn1c(=O)c(-c2ccccc2)nc2ccccc21 yielded a z-score of -0.27.
With Cc1ccc(S(=O)(=O)N2CCOCC2)cc1NC(=O)CSc1nnc2cc(C)c3ccccc3n12 the z-score was -1.43.
Work on CCCCNC(=O)c1ccccc1Cl yielded a z-score of -0.135.
Compound CCOc1cc(N2CCOCC2)c(OCC)cc1NC(=O)Cc1cccc2ccccc12 has a z-score of -0.178.
Work on C(=N\N1CCN(Cc2ccccc2)CC1)/c1cccs1 yielded a z-score of -0.298.
Work on CN1C(=O)NC(c2ccccc2)C2=C1CN(CCc1ccccc1)C2=O (stereo unspecified) yielded a z-score of 0.0172.
With O=C(/C=C/c1cccs1)Nc1ccc(Br)cn1 the z-score was -0.222.
Compound S=C(NCCN1CCOCC1)Nc1ccc(Cl)cc1 has a z-score of -0.102.
CC1=CC(C)(C)N(C(=O)CN2C(=O)c3ccccc3C2=O)c2ccc(C)cc21 showed a z-score of 0.455.
Fc1c(F)c(F)c(N=Cc2ccc3ncccc3c2)c(F)c1F showed a z-score of 0.201.
For Cc1ccc(C(=O)NC2(C(F)(F)F)N=C3SCCN3C2=O)cc1 (stereo unspecified), the z-score was 2.91.
With O=C(CSc1n[nH]c(-c2ccc(S(=O)(=O)N3CCCCC3)cc2)n1)Nc1nccs1 the z-score was 0.951.
For CCOC(=O)Cc1csc(NC(=S)NC(=O)C(C)(C)C)n1, the z-score was 1.73.
CCC(NC(=O)Cn1cnc2c(=O)n(C)c(=O)n(C)c21)c1ccccc1 (stereo unspecified) was tested, and the z-score was 0.0869.
For Cc1[nH]n2c(=O)cc(C(C)(C)C)nc2c1-c1ccccc1, the z-score was 4.43 (active).
In the case of CCOC(=O)Cc1csc(NC(=S)NC(=O)c2ccccc2)n1, the z-score is reported as 10.6 (active).
In the case of O=S(=O)(Nc1ccccc1N1CCCCC1)c1ccc(Cl)s1, the z-score is reported as 3.45 (active).
For COCc1nnc(NC(=O)c2cccs2)s1, the z-score was -0.0696.
O=C(CCCOc1ccc(Cl)cc1Cl)Nc1cccnc1 was tested, and the z-score was -0.0915.
For CC(C)CC(=O)NC(=S)Nc1nc(-c2ccccc2)cs1, the z-score was 0.855.
Work on CCC(CC)C(=O)N1CCN(Cc2ccc3c(c2)OCO3)CC1 yielded a z-score of -0.17.
Work on COc1ccc(NC(=O)C(=O)N/N=C/c2cc(C)n(-c3cccc(Cl)c3Cl)c2C)c(OC)c1 yielded a z-score of -0.134.
For O=C(NCc1ccc(-c2nc3ccccc3s2)cc1)c1ccc(Br)o1, the z-score was -0.21.
Compound CC(c1ccccc1)n1c(-c2ccncc2)n[nH]c1=S (stereo unspecified) has a z-score of 0.000563.
